Results taken from PubChem BioAssay.
The source made the active and inactive calls.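 The calls were made as follows, unless noted: active = inhibition above the screen-wide mean plus 3 SD, about 51%; inactive = the rest.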

Experiments:
[1] = inhibitors of CD8+ T cell-vesicle binding, pilot screen, LFA-1/ICAM-1 modulator project, MLPCN validation set, flow cytometry (AID 2523;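 active = response below a set limit, under 55% cells CD8-positive and vesicle-bound, and CD8 cells' 90th-percentile brightness under 279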;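 as to vesicle binding response: mean PE anti-B7-1 fluorescence of CD8+ cells relative to row control; 100% = QL9-loaded vesicles with DMSO vehicle in the same plate row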); conditions: 2C mouse CD8+ T cells, at 7 µM, stronger effect = lower value; double positive events: measured here: CD8+/vesicle+ event percentage
[2] = biological target: Integrin beta-1 (Homo sapiens) + Integrin alpha-4 (Homo sapiens) (UniProt P13612+P05556); test: inhibition of HUTS-21 binding to VLA-4, pilot screen, VLA-4 allosteric modulator project, U937 cells, HUTS-21 mAb, flow cytometry, validation set (AID 2674;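 active = inhibition above 50%, about 3 SD of the validation set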;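 also: antibody binding induced by the VLA-4 ligand LDV present at three times its Kd; 0% = LDV ligand with antibody and no compound and 100% = antibody without LDV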); conditions: HUTS-21 LIBS mAb binding, at 6.7 µM, stronger effect = higher value, binding induced by LDV ligand
[3] = superoxide lowering in aged yeast cells, pilot screen, validation compound set (AID 2706;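 active = superoxide response below 65% of plate, a cut near 3 SD across the whole screen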;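 also: yeast exposed to compound for one week at 30 degrees C before staining; 100% = mean of all compound wells on the same plate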); conditions: S. cerevisiae aging, superoxide DHE fluorescence; at 10 µM, stronger effect = lower value
[4] = biological target: Beta-adrenergic receptor kinase 1 (Homo sapiens) (UniProt P25098); test: GRK2 binders displacing RNA aptamer, biochemical, validation, human GRK2, bead flow cytometry (AID 488806;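 active = aptamer binding inhibition above 30%, about 3 SD of noise from non-fluorescent compounds; inactive = inhibition at or below 30%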); conditions: bead-bound GRK2, FAM-aptamer displacement, at 10 µM, stronger effect = higher value
[5] = biological target: Beta-2 adrenergic receptor (Homo sapiens) (UniProt P07550); test: beta2AR agonists driving receptor internalization, pilot screen, cell-based, FAP fluorogen, flow cytometry, validation set (AID 504459;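 active = percent response above 42, roughly 3 SD of non-fluorescent test compounds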;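 also: agonist-driven loss of surface beta2AR via internalization measured by FAP dye flow cytometry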); conditions: Am2.2-beta2AR cells, FAP surface receptor flow cytometry; at 10 µM; stronger effect = higher value
[6] = biological target: AP-2 complex subunit beta (Homo sapiens) (UniProt P63010); test: inhibitors of arrestin peptide binding to AP2, pilot screen, biochemical, validation set, GST-AP2 beads, flow cytometry (AID 504541;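 active = inhibition above 54%, about 3 SD of non-fluorescent compounds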;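 also: AP2 carries R879A mutation and is captured from E. coli lysate; bead-bound FITC arrestin peptide fluorescence measuring arrestin peptide binding to AP2; 0% = DMSO wells and 100% = excess unlabeled arrestin peptide control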); conditions: FITC arrestin peptide, at 10 µM, stronger effect = higher value, AP2 beta2 appendage fragment, R879A mutant
[7] = yeast V-ATPase proton transport modulators, S. cerevisiae, pHLuorin, HTS validation (AID 504600; in the data active = response above about 15%;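 also: plate controls were DMSO for no effect and reference compound for full effect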); conditions: S. cerevisiae pHLuorin cytosolic pH, at 10 µM, stronger effect = higher value
[8] = test system: anti-desmoglein-3 scFv antibody binding to human DSG3; test: inhibitors of anti-DSG3 scFv binding to DSG3, pilot screen, biochemical, validation compound set, bead-based, flow cytometry (AID 588368;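 active = binding below the plate cutoff, the plate median minus 3 SD, with a reading above zero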;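 also: signal is the median channel fluorescence of bead-bound GFP antibody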); conditions: Protein G beads, DSG3-Fc, scFv-GFP binding, at 10 µM, stronger effect = lower value
[9] = inhibitors of fungal efflux pumps CDR1, CDR2, MDR1, pilot screen, validation compound set, multiplex, phenotypic (AID 588506;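 active = efflux inhibition above 0.42, the validation set average plus 4 SD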;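 also: Nile Red retained in cells so higher fluorescence means more efflux inhibition; 0 = negative control wells and 1 = enniatin B 25 µM full block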); conditions: S. cerevisiae pump-expressing triplex, Nile Red efflux flow cytometry; at 10 µM; stronger effect = higher value; the pumps come from Candida albicans
[10] = biological target: ATP-binding cassette sub-family B member 6 (Homo sapiens) (UniProt Q9NP58); test: ABCB6 transporter inhibitors, pilot screen, K562-ABCB6 cells, flow cytometry, validation set (AID 588550); conditions: K562-ABCB6 porphyrin accumulation, 1 h, at 10 µM, stronger effect = higher value;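 also: 0% = DMSO wells and 100% = benzethonium chloride 70 µM positive control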
[11] = promoters of myeloid differentiation in arrested cells, primary screen, cell-based, GFP/MAC1 double positive, flow cytometry, validation set (AID 588685;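 active = differentiation response of at least 50%, scaled between solvent and reference control, from cells with both markers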;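 also: compound exposure lasts four days before antibody staining and flow analysis; 0% = DMSO wells and 100% = 5 µM fulvestrant positive control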); conditions: ER-HoxA9 marrow cells, stronger effect = higher value, normalized: vehicle 0, fulvestrant 100

Chain of Beta-2 adrenergic receptor (Homo sapiens) (P07550 whole entry, looked up): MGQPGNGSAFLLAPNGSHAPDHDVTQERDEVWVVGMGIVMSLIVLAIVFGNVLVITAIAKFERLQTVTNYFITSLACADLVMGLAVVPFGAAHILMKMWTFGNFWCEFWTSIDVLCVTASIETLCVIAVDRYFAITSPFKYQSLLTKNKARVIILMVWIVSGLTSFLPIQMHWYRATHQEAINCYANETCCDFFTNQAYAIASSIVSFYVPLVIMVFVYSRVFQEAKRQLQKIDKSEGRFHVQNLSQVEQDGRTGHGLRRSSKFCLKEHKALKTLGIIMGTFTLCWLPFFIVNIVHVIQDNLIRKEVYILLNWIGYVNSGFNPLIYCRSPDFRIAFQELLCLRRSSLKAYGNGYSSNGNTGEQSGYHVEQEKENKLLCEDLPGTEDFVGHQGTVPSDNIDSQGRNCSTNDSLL
Chain of ATP-binding cassette sub-family B member 6 (Homo sapiens) (Q9NP58 whole entry, looked up): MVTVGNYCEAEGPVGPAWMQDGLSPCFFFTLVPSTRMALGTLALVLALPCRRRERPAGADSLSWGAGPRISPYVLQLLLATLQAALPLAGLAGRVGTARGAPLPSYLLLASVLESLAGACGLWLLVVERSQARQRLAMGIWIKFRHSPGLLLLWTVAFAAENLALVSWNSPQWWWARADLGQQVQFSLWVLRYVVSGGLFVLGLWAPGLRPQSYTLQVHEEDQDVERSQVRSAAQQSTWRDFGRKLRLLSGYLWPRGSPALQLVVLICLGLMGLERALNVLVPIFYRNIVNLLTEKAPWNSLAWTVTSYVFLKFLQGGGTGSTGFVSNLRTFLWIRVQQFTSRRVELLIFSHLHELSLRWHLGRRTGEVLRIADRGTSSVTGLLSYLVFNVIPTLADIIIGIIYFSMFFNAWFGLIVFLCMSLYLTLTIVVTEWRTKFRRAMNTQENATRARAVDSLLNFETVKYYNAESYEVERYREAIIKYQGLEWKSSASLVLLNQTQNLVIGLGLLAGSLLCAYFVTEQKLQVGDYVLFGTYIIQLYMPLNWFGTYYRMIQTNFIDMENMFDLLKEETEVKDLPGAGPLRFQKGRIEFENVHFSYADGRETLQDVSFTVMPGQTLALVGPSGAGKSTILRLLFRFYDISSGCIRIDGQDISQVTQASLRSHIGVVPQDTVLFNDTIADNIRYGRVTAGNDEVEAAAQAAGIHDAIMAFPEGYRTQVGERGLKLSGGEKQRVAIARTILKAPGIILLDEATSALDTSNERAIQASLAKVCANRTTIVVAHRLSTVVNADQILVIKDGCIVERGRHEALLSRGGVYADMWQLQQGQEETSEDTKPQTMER
Chain of Integrin beta-1 (Homo sapiens) + Integrin alpha-4 (Homo sapiens) (P05556 whole entry, looked up): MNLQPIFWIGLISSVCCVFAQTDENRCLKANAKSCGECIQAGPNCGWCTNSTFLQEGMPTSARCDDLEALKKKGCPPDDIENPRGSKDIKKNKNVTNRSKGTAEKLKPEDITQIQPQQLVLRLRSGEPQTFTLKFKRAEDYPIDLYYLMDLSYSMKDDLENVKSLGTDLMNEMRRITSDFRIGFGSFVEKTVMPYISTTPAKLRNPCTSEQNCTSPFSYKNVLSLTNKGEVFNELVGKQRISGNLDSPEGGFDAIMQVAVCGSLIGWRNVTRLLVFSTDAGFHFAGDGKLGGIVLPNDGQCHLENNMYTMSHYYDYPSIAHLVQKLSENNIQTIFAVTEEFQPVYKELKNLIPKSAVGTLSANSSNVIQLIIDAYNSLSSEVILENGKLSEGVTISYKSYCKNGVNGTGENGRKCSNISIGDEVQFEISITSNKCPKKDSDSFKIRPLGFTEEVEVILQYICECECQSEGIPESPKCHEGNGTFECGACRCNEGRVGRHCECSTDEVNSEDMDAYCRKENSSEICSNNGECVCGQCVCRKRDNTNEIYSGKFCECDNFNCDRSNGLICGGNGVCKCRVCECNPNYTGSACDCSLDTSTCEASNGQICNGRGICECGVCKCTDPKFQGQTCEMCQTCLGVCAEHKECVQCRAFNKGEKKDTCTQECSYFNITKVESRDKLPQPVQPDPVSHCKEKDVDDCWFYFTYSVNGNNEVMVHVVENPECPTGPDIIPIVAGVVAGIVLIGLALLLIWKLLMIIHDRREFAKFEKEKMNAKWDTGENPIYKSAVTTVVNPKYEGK
Chain of Integrin beta-1 (Homo sapiens) + Integrin alpha-4 (Homo sapiens) (P13612 whole entry, looked up): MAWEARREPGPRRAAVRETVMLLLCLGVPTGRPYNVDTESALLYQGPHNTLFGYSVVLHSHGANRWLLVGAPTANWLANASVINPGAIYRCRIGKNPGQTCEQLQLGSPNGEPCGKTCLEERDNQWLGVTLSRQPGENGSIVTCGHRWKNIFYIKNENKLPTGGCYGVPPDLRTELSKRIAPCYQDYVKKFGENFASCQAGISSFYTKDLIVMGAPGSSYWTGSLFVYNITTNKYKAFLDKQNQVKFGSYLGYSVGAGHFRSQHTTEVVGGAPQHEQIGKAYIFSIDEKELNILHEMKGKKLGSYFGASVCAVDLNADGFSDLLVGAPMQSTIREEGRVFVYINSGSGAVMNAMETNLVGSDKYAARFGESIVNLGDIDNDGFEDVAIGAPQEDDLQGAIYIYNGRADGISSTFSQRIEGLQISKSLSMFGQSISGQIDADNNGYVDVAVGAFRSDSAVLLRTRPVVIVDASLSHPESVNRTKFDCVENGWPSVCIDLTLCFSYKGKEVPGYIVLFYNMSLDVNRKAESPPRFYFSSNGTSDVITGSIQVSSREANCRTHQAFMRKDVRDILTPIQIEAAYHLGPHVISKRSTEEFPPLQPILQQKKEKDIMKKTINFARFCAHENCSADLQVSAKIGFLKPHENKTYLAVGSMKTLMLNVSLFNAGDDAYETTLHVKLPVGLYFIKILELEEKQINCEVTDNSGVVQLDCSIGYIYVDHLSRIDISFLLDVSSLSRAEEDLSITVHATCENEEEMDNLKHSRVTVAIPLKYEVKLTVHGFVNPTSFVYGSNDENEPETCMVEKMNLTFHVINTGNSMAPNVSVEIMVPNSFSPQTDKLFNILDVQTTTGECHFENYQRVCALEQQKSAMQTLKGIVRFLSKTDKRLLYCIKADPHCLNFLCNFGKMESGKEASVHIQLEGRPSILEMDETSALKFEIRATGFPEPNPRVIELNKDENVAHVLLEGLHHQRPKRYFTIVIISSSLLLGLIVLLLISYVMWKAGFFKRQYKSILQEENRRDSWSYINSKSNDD
Chain of AP-2 complex subunit beta (Homo sapiens) (P63010 whole entry, looked up, the tested form may be a part, one chain of several): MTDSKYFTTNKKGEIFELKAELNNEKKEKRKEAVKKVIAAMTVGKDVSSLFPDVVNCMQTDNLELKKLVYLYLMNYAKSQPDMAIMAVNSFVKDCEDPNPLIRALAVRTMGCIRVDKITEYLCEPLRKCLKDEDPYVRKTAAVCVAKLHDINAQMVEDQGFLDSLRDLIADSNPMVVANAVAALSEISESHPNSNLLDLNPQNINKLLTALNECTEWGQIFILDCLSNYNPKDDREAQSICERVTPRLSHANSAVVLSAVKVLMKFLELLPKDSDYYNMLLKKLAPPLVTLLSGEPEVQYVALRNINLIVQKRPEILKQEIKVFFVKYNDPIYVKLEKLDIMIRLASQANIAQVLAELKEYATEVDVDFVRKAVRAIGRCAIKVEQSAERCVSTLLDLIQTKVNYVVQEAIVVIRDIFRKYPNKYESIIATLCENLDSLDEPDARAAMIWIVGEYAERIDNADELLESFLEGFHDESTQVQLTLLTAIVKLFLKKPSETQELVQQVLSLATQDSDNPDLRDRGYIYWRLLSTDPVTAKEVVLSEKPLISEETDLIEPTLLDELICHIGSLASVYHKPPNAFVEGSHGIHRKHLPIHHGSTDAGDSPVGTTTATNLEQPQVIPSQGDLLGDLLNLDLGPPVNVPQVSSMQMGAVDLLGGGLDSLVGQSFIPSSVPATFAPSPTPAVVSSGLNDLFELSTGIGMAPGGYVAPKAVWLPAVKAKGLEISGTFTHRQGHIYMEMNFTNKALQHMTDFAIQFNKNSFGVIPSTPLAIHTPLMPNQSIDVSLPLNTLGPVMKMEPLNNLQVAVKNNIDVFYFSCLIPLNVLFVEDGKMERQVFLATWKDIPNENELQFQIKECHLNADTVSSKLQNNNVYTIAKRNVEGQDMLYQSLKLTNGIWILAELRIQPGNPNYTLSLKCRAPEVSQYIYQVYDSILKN
Chain of Beta-adrenergic receptor kinase 1 (Homo sapiens) (P25098 whole entry, looked up): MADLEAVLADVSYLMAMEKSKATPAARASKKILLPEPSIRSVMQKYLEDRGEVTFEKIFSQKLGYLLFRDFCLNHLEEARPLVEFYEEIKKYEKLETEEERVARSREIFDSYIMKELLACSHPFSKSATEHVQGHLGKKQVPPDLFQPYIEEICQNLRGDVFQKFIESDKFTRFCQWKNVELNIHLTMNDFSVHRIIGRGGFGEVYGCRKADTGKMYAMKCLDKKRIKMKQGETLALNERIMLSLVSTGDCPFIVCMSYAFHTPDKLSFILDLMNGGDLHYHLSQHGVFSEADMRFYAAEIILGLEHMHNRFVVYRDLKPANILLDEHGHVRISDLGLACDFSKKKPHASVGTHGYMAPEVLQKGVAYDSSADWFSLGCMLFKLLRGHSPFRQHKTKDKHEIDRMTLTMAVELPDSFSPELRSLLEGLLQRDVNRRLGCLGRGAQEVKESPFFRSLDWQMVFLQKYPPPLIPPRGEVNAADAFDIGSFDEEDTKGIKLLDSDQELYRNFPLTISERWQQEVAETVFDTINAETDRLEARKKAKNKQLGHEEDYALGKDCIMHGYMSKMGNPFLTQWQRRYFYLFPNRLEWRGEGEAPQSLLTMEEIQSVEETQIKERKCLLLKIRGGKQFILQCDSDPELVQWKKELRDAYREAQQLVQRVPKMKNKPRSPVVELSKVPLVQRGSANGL

| Compound | double positive events [1] [%] | vesicle binding response [1] | inhibition [2] | superoxide response (% of plate) [3] | aptamer binding inhibition [4] | response [5] | inhibition [6] | response [7] | binding (% of control) [8] | efflux inhibition (fraction of control) [9] | inhibition [10] | differentiation response [11] |
| --- | --- | --- | --- | --- | --- | --- | --- | --- | --- | --- | --- | --- |
| CC(=O)Nc1cc(O)cc(O)c1 | 60.5 | 189% (inactive) | 11.9% (inactive) | 99.3% (inactive) | -2% (inactive) | -0.41% (inactive) | 0.4% (inactive) | -0.22% (inactive) | 106% (inactive) | -0.06 (inactive) | 6% (inactive) | 69.6% (active) |
| COC(=O)c1cc(-c2c(C)oc3cc(OC)ccc3c2=O)c(C)o1 | 59.2 | 199% (inactive) | 2.3% (inactive) | 96.8% (inactive) | 1% (inactive) | 7.03% (inactive) | 2.24% (inactive) | 1.93% (inactive) | 105% (inactive) | -0.1 (inactive) | 8% (inactive) | 18.4% (inactive) |
| O=c1cc(-c2ccc3c(c2)OCCO3)oc2ccc(Cl)cc12 | 59 | 102% (inactive) | 2.93% (inactive) | 98.9% (inactive) | -1% (inactive) | -2.34% (inactive) | -6.8% (inactive) | 51.3% (active) | 74.9% (active) | 0.08 (inactive) | 27% (inactive) | -6.03% (inactive) |
| CCOC(=O)C1C(=O)CC(C)(O)C(C(=O)OCC)C1/C=C/c1ccccc1 (configuration not stated) | 61.6 | 115% (inactive) | 2.93% (inactive) | 96.1% (inactive) | 2% (inactive) | 4.95% (inactive) | 1.5% (inactive) | -0.5% (inactive) | 102% (inactive) | -0.07 (inactive) | -11% (inactive) | -10.4% (inactive) |
| CCc1cn([C@H]2C[C@H](O)[C@@H](CO)O2)c(=O)[nH]c1=O | 71.1 | 232% (inactive) | -0.33% (inactive) | 95.6% (inactive) | -1% (inactive) | 7.43% (inactive) | 3.19% (inactive) | -0.71% (inactive) | 100% (inactive) | -0.42 (inactive) | 16% (inactive) | 1.64% (inactive) |
| CCc1cccc2c1NC1(CCCC1)CC2C (configuration not stated) | 58.5 | 185% (inactive) | -16.8% (inactive) | 96.3% (inactive) | 4% (inactive) | 45.9% (active) | -1.05% (inactive) | 1.08% (inactive) | 97.6% (inactive) | -0.06 (inactive) | -41% (inactive) | 10.4% (inactive) |
| COc1cc(OC)c(C2C(C#N)=C(N)OC3=C2C(=O)CC(C)(C)C3)cc1OC (configuration not stated) | 59.9 | 137% (inactive) | 5.61% (inactive) | 109% (inactive) | 2% (inactive) | 10.6% (inactive) | 5.17% (inactive) | -1.86% (inactive) | 102% (inactive) | -0.38 (inactive) | 13% (inactive) | -11.9% (inactive) |
| O=c1c2ccccc2nc2n1-c1ccccc1CCC2 | 64.2 | 201% (inactive) | 13% (inactive) | 96.9% (inactive) | 1% (inactive) | -9.83% (inactive) | -5.56% (inactive) | 0.74% (inactive) | 99.2% (inactive) | -0.23 (inactive) | 0% (inactive) | 1.22% (inactive) |
| O=C(/C=C/c1ccccc1)/C=C/c1ccccc1 | 69.3 | 434% (inactive) | 21.4% (inactive) | 105% (inactive) | 2% (inactive) | 48.5% (active) | -3.48% (inactive) | 0.62% (inactive) | 96.6% (inactive) | -0.17 (inactive) | 2% (inactive) | -16.8% (inactive) |
| CCOc1ccccc1Oc1coc2cc(OCC(=O)O)ccc2c1=O | 63.5 | 156% (inactive) | 1.44% (inactive) | 111% (inactive) | 10% (inactive) | -21.7% (inactive) | -11% (inactive) | 5.03% (inactive) | 106% (inactive) | -0.09 (inactive) | -2% (inactive) | -8.93% (inactive) |
| CC(C)COc1ccc(Cc2cnc(N)nc2N)cc1 | 63.9 | 226% (inactive) | 3.67% (inactive) | 97.9% (inactive) | 0% (inactive) | 5.88% (inactive) | 59.5% (active) | -3.28% (inactive) | 95.5% (inactive) | 0.05 (inactive) | 0% (inactive) | 76% (active) |
| CC(=O)c1cn(C)c(=O)[nH]c1=O | 60.8 | 243% (inactive) | -7.25% (inactive) | 103% (inactive) | 3% (inactive) | 72.3% (active) | -5.48% (inactive) | 0.64% (inactive) | 107% (inactive) | -0.24 (inactive) | 2% (inactive) | -8.8% (inactive) |
| C=C(C)c1nc2cc(OC)c(OC)cc2c(=O)o1 | 66.2 | 181% (inactive) | -9.06% (inactive) | 96.8% (inactive) | 0% (inactive) | -1.85% (inactive) | 0.91% (inactive) | 2.81% (inactive) | 105% (inactive) | -0.46 (inactive) | 11% (inactive) | 9.01% (inactive) |
| Cc1csc(-c2coc3cc(O)cc(C)c3c2=O)n1 | 63.8 | 138% (inactive) | 2.3% (inactive) | 119% (inactive) | 2% (inactive) | 0.13% (inactive) | 13.4% (inactive) | -4.09% (inactive) | 97.4% (inactive) | -0.03 (inactive) | 17% (inactive) | 2.4% (inactive) |
| Cc1oc2c(CN3CCCC3)c(O)ccc2c(=O)c1-c1ccc(Cl)cc1 | 75.9 | 328% (inactive) | 3.14% (inactive) | 81.5% (inactive) | 1% (inactive) | -23.2% (inactive) | 6.26% (inactive) | -0.55% (inactive) | 96.9% (inactive) | 0 (inactive) | 10% (inactive) | -1.05% (inactive) |
| CCc1cc(=O)oc2cc(OCC=C(C)C)ccc12 | 66.7 | 297% (inactive) | 26.9% (inactive) | 89.5% (inactive) | 6% (inactive) | 1.45% (inactive) | -1.05% (inactive) | -0.58% (inactive) | 103% (inactive) | -0.03 (inactive) | 3% (inactive) | -18.4% (inactive) |
| Cc1ccc2c(c1)C(O)(CC(=O)/C=C/C=C/c1ccccc1)C(=O)N2 (configuration not stated) | 63.9 | 759% (inactive) | -4.6% (inactive) | 111% (inactive) | 2% (inactive) | -0.9% (inactive) | 4.01% (inactive) | -1.15% (inactive) | 99% (inactive) | -0.26 (inactive) | -7% (inactive) | 2.2% (inactive) |
| CC(C)=CCCC(C)CN1CCC(N2CCC(C(=O)N3CCCC3)CC2)CC1 (configuration not stated) | 66.5 | 278% (inactive) | -11.3% (inactive) | 93.3% (inactive) | -12% (inactive) | 35% (inactive) | -10.9% (inactive) | -0.07% (inactive) | 106% (inactive) | -0.03 (inactive) | 5% (inactive) | -7.2% (inactive) |
| CCC12CN3CC(CC)(CN(C1)C31C(=O)N(C)c3ccc(C)cc31)C2=O (configuration not stated) | 59.5 | 181% (inactive) | -2.82% (inactive) | 94.6% (inactive) | -3% (inactive) | -18.8% (inactive) | 0.32% (inactive) | 4.91% (inactive) | 102% (inactive) | 0 (inactive) | -1% (inactive) | -10.9% (inactive) |
| COc1ccc(C(=O)/C=C2/c3ccccc3CC(C)(C)N2C)cc1 | 59.8 | 124% (inactive) | 2.93% (inactive) | 99% (inactive) | 3% (inactive) | 23.7% (inactive) | -8.96% (inactive) | -3.68% (inactive) | 98.3% (inactive) | -0.25 (inactive) | 7% (inactive) | -7.5% (inactive) |
| Cc1ccc(C(=O)NC(=S)NCCCN2CCOCC2)cc1 | 66.2 | 172% (inactive) | 5.49% (inactive) | 96% (inactive) | 4% (inactive) | 1.89% (inactive) | 4.05% (inactive) | 5.81% (inactive) | 103% (inactive) | -0.38 (inactive) | 13% (inactive) | -0.82% (inactive) |
| Cc1nnc(SCC(=O)N2CCCC(C(=O)c3ccc(Cl)cc3)C2)o1 (configuration not stated) | 71.9 | 299% (inactive) | 2.3% (inactive) | 95.6% (inactive) | 1% (inactive) | -7.42% (inactive) | -3.16% (inactive) | 2.16% (inactive) | 105% (inactive) | 0.3 (inactive) | 3% (inactive) | -13.6% (inactive) |
| O=C1N[C@@H](Cc2cnc[nH]2)C(=O)N2CCC[C@@H]12 | 59.8 | 103% (inactive) | 12.3% (inactive) | 125% (inactive) | 2% (inactive) | 6.03% (inactive) | -3.62% (inactive) | 6.06% (inactive) | 100% (inactive) | -0.07 (inactive) | -2% (inactive) | -7.5% (inactive) |
| COCc1cc(=O)[nH]c(Nc2nc3ccccc3o2)n1 | 62.6 | 117% (inactive) | -7.93% (inactive) | 86.3% (inactive) | 3% (inactive) | -16.5% (inactive) | -0.3% (inactive) | 6.3% (inactive) | 108% (inactive) | 0 (inactive) | 4% (inactive) | 6.83% (inactive) |
| NC12CC3CC(C1)CC(O)(C3)C2 | 65.4 | 201% (inactive) | 2.66% (inactive) | 95.4% (inactive) | 3% (inactive) | -10% (inactive) | -6.38% (inactive) | 2.64% (inactive) | 99% (inactive) | 0.14 (inactive) | 11% (inactive) | 4.15% (inactive) |
| O=c1ccc2ccccc2o1 | 62.3 | 162% (inactive) | -3.77% (inactive) | 95.1% (inactive) | -7% (inactive) | 0.92% (inactive) | 1.88% (inactive) | -9% (inactive) | 103% (inactive) | -0.02 (inactive) | -8% (inactive) | 2.74% (inactive) |
